Source: PubChem BioAssay
Values without a mark were called inactive. Active and inactive are the calls of the source. Cut-off read from the data, not from the text of the source, unless noted: active = inhibition above about 25%; inactive = the rest.

Biological target: Nuclear receptor coactivator 1 (Homo sapiens) (UniProt Q15788)
Experiment: SRC1 coactivator transcriptional activity inhibitors, confirmation, cell-based, luminescence, quadruplicate (AID 588820;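 active = mean inhibition above 46.68%, the untreated control wells mean plus 3 SD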;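 note: 0% = DMSO wells and 100% = gossypol 36 µM treated wells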)
Conditions: HEK293 GAL4-SRC1 luciferase reporter, at 3.6 µM, hits give high values

Chain of Nuclear receptor coactivator 1 (Homo sapiens) (Q15788 whole entry, looked up): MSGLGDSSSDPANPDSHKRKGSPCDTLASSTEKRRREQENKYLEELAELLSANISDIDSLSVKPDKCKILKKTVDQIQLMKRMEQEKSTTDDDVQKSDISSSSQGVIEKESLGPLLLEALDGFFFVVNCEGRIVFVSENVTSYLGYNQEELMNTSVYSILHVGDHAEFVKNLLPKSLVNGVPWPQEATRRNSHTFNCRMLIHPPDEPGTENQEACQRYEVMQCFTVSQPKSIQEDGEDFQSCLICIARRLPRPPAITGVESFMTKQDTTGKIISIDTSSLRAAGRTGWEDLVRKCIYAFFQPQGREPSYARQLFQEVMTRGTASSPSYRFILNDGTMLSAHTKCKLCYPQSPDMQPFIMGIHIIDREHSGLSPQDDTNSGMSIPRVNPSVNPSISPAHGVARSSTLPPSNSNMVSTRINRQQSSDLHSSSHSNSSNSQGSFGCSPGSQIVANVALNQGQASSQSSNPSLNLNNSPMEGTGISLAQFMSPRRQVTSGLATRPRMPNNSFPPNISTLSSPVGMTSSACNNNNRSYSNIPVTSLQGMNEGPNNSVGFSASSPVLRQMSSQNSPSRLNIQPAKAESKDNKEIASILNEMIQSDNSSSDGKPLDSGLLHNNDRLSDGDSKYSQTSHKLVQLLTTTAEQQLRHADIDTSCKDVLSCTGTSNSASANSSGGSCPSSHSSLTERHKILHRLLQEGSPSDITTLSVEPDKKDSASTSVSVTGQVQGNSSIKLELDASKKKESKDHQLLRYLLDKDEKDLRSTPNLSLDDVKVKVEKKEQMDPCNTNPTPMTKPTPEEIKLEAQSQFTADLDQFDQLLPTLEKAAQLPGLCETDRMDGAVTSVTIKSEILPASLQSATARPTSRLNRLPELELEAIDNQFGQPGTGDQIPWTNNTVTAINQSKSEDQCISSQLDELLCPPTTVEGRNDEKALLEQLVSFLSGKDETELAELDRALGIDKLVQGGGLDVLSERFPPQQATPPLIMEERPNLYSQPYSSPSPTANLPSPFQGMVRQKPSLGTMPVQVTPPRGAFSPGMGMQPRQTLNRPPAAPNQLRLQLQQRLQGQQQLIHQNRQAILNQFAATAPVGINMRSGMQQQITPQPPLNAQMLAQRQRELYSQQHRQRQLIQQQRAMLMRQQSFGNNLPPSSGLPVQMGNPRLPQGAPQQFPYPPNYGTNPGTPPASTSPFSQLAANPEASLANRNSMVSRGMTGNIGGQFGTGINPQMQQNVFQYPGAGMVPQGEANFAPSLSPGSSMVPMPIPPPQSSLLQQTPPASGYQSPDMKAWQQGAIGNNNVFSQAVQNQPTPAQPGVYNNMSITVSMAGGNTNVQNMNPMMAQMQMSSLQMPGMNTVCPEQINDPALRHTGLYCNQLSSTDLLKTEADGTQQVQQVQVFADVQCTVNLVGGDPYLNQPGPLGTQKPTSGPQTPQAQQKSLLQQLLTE

Compound | inhibition
CCOC(=O)c1c(C)c2c(=O)[nH]cnc2n1-c1ccccc1 | 59.9% (active)
CC(C)n1cc(/C=C/c2cc[n+](C)cc2)c2ccccc21 | 16.8%
Cc1cc(=O)[nH]c(NN=Cc2cc(Br)ccc2O)n1 | 51.2% (active)
CC(C)n1c(-c2cccnc2)nc2cnccc21 | 38.1%
O=C(NCc1ccccc1)c1csc(-c2cccnc2)n1 | 42.7%
c1ccc(-c2noc(-c3ccc4c(c3)OCO4)n2)nc1 | 8.09%
CCN(CC)c1ccc(/C=N/NC(=O)CNC(=O)C2COc3ccccc3O2)c(O)c1 (stereo not drawn) | 8.85%
O=C(Nc1ccc(Cn2cccn2)cc1)c1ccc(COc2cccc(Br)c2)cc1 | -34.7%
O=C(NC(=S)/C(=C1\CCCCCN1)[N+](=O)[O-])c1ccccc1 | -25.3%
NNC(=O)c1cnn(Cc2ccccc2)c1N | -14.9%
O=C(Nc1nc(-c2ccc(S(=O)(=O)N3CCCC3)cc2)cs1)C1COc2ccccc2O1 (stereo not drawn) | -8.23%
CN(Cc1ccccc1)c1ncnc(N)c1[N+](=O)[O-] | 38.4%
O=c1cccc2c1c1cc[nH]c3ccc(=O)n2c31 | 54.3% (active)
COc1ccc2c(c1OC)C(=O)N1c3ccccc3C(=O)N(c3ccccc3)C21 (stereo not drawn) | -5.64%
CC(=O)NS(=O)(=O)c1ccc(NC(=O)/C=C/c2cn(-c3ccccc3)nc2-c2ccccc2)cc1 | 1.36%
Cc1ccc(-c2nnn(CC(=O)N(Cc3cccs3)C(C(=O)NC3CCCC3)c3ccncc3)n2)cc1 (stereo not drawn) | 48.4% (active)
COC(=O)c1ccc2nc(Nc3nc4ccc(F)cc4s3)sc2c1 | -36.1%
N=c1c2c(-c3ccccc3)c(-c3ccccc3)n(Cc3ccccc3)c2ncn1CCCn1ccnc1 | 57.4% (active)
COc1ccc(Cc2nnc(SCc3ccc([N+](=O)[O-])cc3)o2)cc1 | 19.3%
CCCCCCCCCCCCCCCCCCNc1ccn(C2OC(COP(=O)(O)OCC3OC(n4cc(F)c(=O)[nH]c4=O)CC3O)C(O)C2O)c(=O)n1 (stereo not drawn) | 51% (active)
C[n+]1c2n(c3ccccc31)N=C(c1ccc(Br)cc1)CS2 | -14.8%
Cc1cc(=O)[nH]c(Nc2cccc(Br)c2)n1 | 34.2%
Cc1cc(C)c2nc3nc(C)c(C)cc3c(N)c2c1 | 5.02%

System: not listed separately
Experiment: VP16 transactivation inhibitors, counter-screen for SRC1 inhibitor project, cell-based, luminescence, high throughput (AID 588824)
Conditions: cell-based VP16 transactivation luciferase luminescence; at 3.6 µM; hits give high values

Compound | inhibition
COC(=O)c1cc(Cl)cc(Cl)c1OS(=O)(=O)N(C)C | -59.6%
CC1Sc2ccc(Cl)cc2-c2nc(N)ncc21 (stereo not drawn) | 39.7% (active)
NC(=O)c1cc(Sc2ccccc2)nc2ccccc12 | 16%
NNC(=O)C(=O)Nc1ccc(O)cc1 | -2.23%
Cc1ccc(CNc2ncnc3ccc(-c4ccoc4C)cc23)o1 | 50.9% (active)
O=C(CCl)N1N=C(c2ccco2)CC1c1cccs1 (stereo not drawn) | 21.7%
COc1ccc(-c2nsc3c(N4CCCCC4)ncnc23)cc1 | -6.65%
CCN1/C(=C/c2ccc3cc(C)cc(C)c3[n+]2CC)Sc2cc(C)ccc21 | 59.3% (active)
O=C(NCc1ccc(Cl)cc1)c1csc(-c2cccnc2)n1 | 7.38%
CC(=O)Nc1ccc(SCC(=O)c2cc(C)n(-c3ccccc3)c2C)cc1 | -6.91%
O=C(Nc1ccc([N+](=O)[O-])cc1)Nc1ccc(OC(F)F)c(Cl)c1 | 39.7% (active)
NC(=O)C(C(=O)/C=C/c1ccc(Cl)cc1)=C1SCCS1 | 33.8% (active)
Cc1cc(C(=O)NNc2ccc(F)cc2)no1 | 8.26%
COc1cc(/C=C2\CC(C(C)(C)C)C/C(=C\c3cc(OC)c(OC)c(OC)c3)C2=O)cc(OC)c1OC (stereo not drawn) | 18.4%
Cc1ccc(S(=O)(=O)NC(CC(C)C)C(=O)NCC(c2ccco2)N2CCCCC2)cc1 (stereo not drawn) | -1.82%
O=[N+]([O-])c1cccc2c1ccc1ncccc12 | 15.9%
O=C(Nc1ccc(S(=O)(=O)N2CCCCC2)cc1)c1ccc(CN2CCOCC2)cc1 | 47.1% (active)
CCOC(=O)c1c(C)c2c(=O)[nH]cnc2n1-c1ccccc1 | 39.9% (active)
CC(C)n1cc(/C=C/c2cc[n+](C)cc2)c2ccccc21 | 30.3% (active)
Cc1cc(=O)[nH]c(NN=Cc2cc(Br)ccc2O)n1 | 64.8% (active)

Compound | inhibition
CC(C)n1c(-c2cccnc2)nc2cnccc21 | 18.9%
O=C(NCc1ccccc1)c1csc(-c2cccnc2)n1 | 37% (active)
c1ccc(-c2noc(-c3ccc4c(c3)OCO4)n2)nc1 | 33.7% (active)
CCN(CC)c1ccc(/C=N/NC(=O)CNC(=O)C2COc3ccccc3O2)c(O)c1 (stereo not drawn) | 18.9%
O=C(Nc1ccc(Cn2cccn2)cc1)c1ccc(COc2cccc(Br)c2)cc1 | 30.4% (active)
O=C(NC(=S)/C(=C1\CCCCCN1)[N+](=O)[O-])c1ccccc1 | -33%
NNC(=O)c1cnn(Cc2ccccc2)c1N | -5.69%
O=C(Nc1nc(-c2ccc(S(=O)(=O)N3CCCC3)cc2)cs1)C1COc2ccccc2O1 (stereo not drawn) | -2.78%
CN(Cc1ccccc1)c1ncnc(N)c1[N+](=O)[O-] | 30% (active)
O=c1cccc2c1c1cc[nH]c3ccc(=O)n2c31 | 40% (active)
COc1ccc2c(c1OC)C(=O)N1c3ccccc3C(=O)N(c3ccccc3)C21 (stereo not drawn) | 2.1%
CC(=O)NS(=O)(=O)c1ccc(NC(=O)/C=C/c2cn(-c3ccccc3)nc2-c2ccccc2)cc1 | -3.92%
Cc1ccc(-c2nnn(CC(=O)N(Cc3cccs3)C(C(=O)NC3CCCC3)c3ccncc3)n2)cc1 (stereo not drawn) | 34.1% (active)
COC(=O)c1ccc2nc(Nc3nc4ccc(F)cc4s3)sc2c1 | -19.9%
N=c1c2c(-c3ccccc3)c(-c3ccccc3)n(Cc3ccccc3)c2ncn1CCCn1ccnc1 | 62.8% (active)
COc1ccc(Cc2nnc(SCc3ccc([N+](=O)[O-])cc3)o2)cc1 | 17.4%
CCCCCCCCCCCCCCCCCCNc1ccn(C2OC(COP(=O)(O)OCC3OC(n4cc(F)c(=O)[nH]c4=O)CC3O)C(O)C2O)c(=O)n1 (stereo not drawn) | 31.2% (active)
C[n+]1c2n(c3ccccc31)N=C(c1ccc(Br)cc1)CS2 | 30.4% (active)
Cc1cc(=O)[nH]c(Nc2cccc(Br)c2)n1 | 24.4%
Cc1cc(C)c2nc3nc(C)c(C)cc3c(N)c2c1 | 48% (active)
